DT40 TDP1 no CPT = qHTS for Inhibitors of human tyrosyl-DNA phosphodiesterase 1 (TDP1): qHTS in cells in absence of CPT; DT40 Tdp1-/- hTDP1 cells, no CPT, ATP luminescence, 48 h; Potency, µM (series often up to 46.2 µM), usual class: inhibitors; AID 686978, 2013; actives 15% (n = 420,000); further: nearly all actives have a fitted effect of over 55% in size
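Readout: luminescence from CellTiter-Glo after 30 min in the dark at RT. Cells: DT40 Tdp1-/- with stable hTDP1, 400/well. Exposure: compounds alone, ≥48 hr, 37 °C.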
IL1B secr inh = qHTS for Inhibitors of Inflammasome Signaling: IL-1-beta AlphaLISA Primary Screen; THP-1 LPS/ATP IL-1B secretion, AlphaLISA, 16 h; active compounds read low; activity change, % at 57.5 µM; actives 4.7% (n = 360,000); in the data active means activity change below about -50%; inconclusive means mostly about -30% to -49%
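Secreted IL-1B measured by AlphaLISA bead assay after 16 h compound exposure of THP-1 cells; compounds (final up to 57.5 uM) added 1 h before LPS (250 ng/mL) and ATP (1.25 mM) stimulation; lower signal means less secretion.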
HT1080 IDH1KD tx = qHTS for induction of synthetic lethality in tumor cells producing 2HG: qHTS for the HT-1080-IDH1KD cell line; Potency, µM (series often up to 46.1 µM), usual class: cytotoxic; HT-1080 IDH1 knockdown viability, ATP luminescence, 48 h; actives 2% (n = 360,000)
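HT-1080-IDH1KD cells (IDH1 knocked down), 750/well in RPMI with 5% FBS, treated with compound 48 h at 37 degrees C. Viability by CellTiter-Glo luminescence, normalised to DMSO and no-cell wells; concentration-response curves classed.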
TDP1 cell CPT = qHTS for Inhibitors of human tyrosyl-DNA phosphodiesterase 1 (TDP1): qHTS in cells in presence of CPT; chicken DT40 Tdp1-/-;hTDP1 cells + 20 nM CPT, ATP luminescence, 48 h; Potency, µM (series often up to 46.2 µM), most hits filed as inhibitors; actives 12% (n = 420,000); AID 686979, 2013; further: nearly all actives have a fitted effect of over 55% in size
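Cell growth measured by CellTiter-Glo luminescence after a minimum 48 h, 37 C compound exposure with 20 nM CPT in Tdp1-knockout DT40 cells stably expressing hTDP1, seeded 400/well; qHTS titration format.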
HT1080-NT tox = qHTS for induction of synthetic lethality in tumor cells producing 2HG: qHTS for the HT-1080-NT fibrosarcoma cell line; HT-1080-NT fibrosarcoma viability, CellTiter-Glo ATP luminescence, 48 h; Potency, µM (top dose mostly 46.1 µM), hits mostly cytotoxic; actives 1.6% (n = 360,000);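 further: NT is the 2HG producing partner of a matched IDH1 knockdown line; nearly all actives have a fitted effect of over 55% in size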
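A 48-hour cytotoxicity screen used HT-1080-NT cells plated 2 hours before compound delivery. ATP-based CellTiter-Glo luminescence measured viability, normalized to DMSO and no-cell controls.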
Numbers stand for hits; i = inactive; ? = inconclusive; nt = no result given; [ ] = remark or other dose. Only some compounds are listed: those with a hit (about 19% of all), similar ones and a draw of the others. Unless noted, the call rests on the fitted dose curve; in most records, active means well fitted curve in the direction sought with a large enough effect; inconclusive means small, poorly fitted or top-dose-only effect, or another doubt; inactive means no such curve, though single readings can be large; an effect the other way counts as inactive or inconclusive.

SMILES	DT40 TDP1 no CPT	IL1B secr inh	HT1080 IDH1KD tx	TDP1 cell CPT	HT1080-NT tox
O=S(=O)(NCc1nc2cccnc2n1Cc1ccccc1Cl)c1ccc2c(c1)CCCC2	16µM	nt	nt	?	nt
COC(=O)C1=C(C)N(Cc2ccccc2)C(=NCc2ccc3c(c2)OCO3)N[C@H]1c1ccccc1	18µM	-57	i	?	i
CCN(CC)S(=O)(=O)c1ccc(N2CCN(CCO)CC2)nc1	i	i	i	i	i
COC(=O)CCCn1cc(CN2CC(N3CCN(C4CCN(C)CC4)CC3)CS2(=O)=O)nn1 (stereo unspecified)	i	i	i	i	i
CC1(C(=O)NS(=O)(=O)c2ccc(Cl)s2)CCN1C(=O)C1(c2ccc(Cl)cc2)CCC1 (stereo unspecified)	i	i	i	i	?
Cc1sc2ncn(CC(=O)N3CCN(c4ccccn4)CC3)c(=O)c2c1S(=O)(=O)N1CCCCC1	i	i	i	i	i
Cc1ccc(S(=O)(=O)N(C)c2ccc(OCC(=O)Nc3nc(-c4ccccc4)cs3)cc2)cc1	13µM	i	i	16µM	i
COc1ccccc1CNC(=O)CN1C(=O)COc2ccc(S(=O)(=O)N3CCCCC3)cc21	?	i	i	?	i
COCCn1c(=O)c(-c2cccs2)nc2cnc(Oc3cccc(Cl)c3)nc21	?	nt	nt	i	nt
COc1ccc(C=C2Cc3ccccc3C2=O)cc1	?	i	i	i	i
Cc1ccc(NC(=O)CN(C)C(=O)c2cccc(S(=O)(=O)N3CCc4ccccc4C3)c2)cc1	i	i	i	i	i
CN(C)CCCOC(=O)COc1ccc(C(C)(C)C)cc1	i	i	i	i	i
CC(OC(=O)c1cccc(-n2cnnn2)c1)C(=O)Nc1ccc(F)c(F)c1F (stereo unspecified)	?	i	i	?	i
OC(c1ccccn1)c1c[nH]c2ccccc12 (stereo unspecified)	i	i	i	i	i
COc1ccc(N2CC(NC(=O)c3ccc(S(=O)(=O)N4CCCC4)cc3)CC2=O)cc1 (stereo unspecified)	i	nt	nt	i	nt
Cc1onc(-c2ccccc2)c1C(=O)N(Cc1ccco1)Cc1cccs1	?	?	i	?	i
CCN1CCN(c2ccc(S(=O)(=O)N3CCCCC3)cc2NC(=O)C(C)Oc2ccc(F)cc2)CC1 (stereo unspecified)	18µM	?	i	18µM	i
COc1ccc(C(O)c2nc(/C=C/c3ccc(C(F)(F)F)cc3)cs2)cc1 (stereo unspecified)	?	i	i	?	i
CC(C)(CO)N=C1NS(=O)(=O)c2cc([N+](=O)[O-])ccc21	?	i	i	i	i
CC(C)CNC(=S)NC(=O)c1ccc(F)cc1	?	i	i	18.4µM	i
O=C(C1CCN(c2ncnc3c2nc2n3CCCCC2)CC1)N1CCN(c2ccc(F)cc2)CC1	12µM	i	i	?	i
COc1cc(CCC(=O)N2CCN(c3ccccc3)CC2)cc(OC)c1OC	?	i	i	i	i
COc1ccc(-c2n[nH]c3c2CN(C(=O)c2ccc(OC)c(OC)c2)CC3)cc1	8.2µM	i	20.6µM	8.2µM	i
Cc1nn(C)c(C)c1CNC(=O)c1nn2c(c1Cl)NC(c1cccs1)CC2C(F)(F)F (stereo unspecified)	9.2µM	i	?	16.4µM	?
O=[N+]([O-])c1ccc(NC(=S)NCCc2ccc(F)cc2)cc1	16µM	i	23µM	16µM	?
SMILES	DT40 TDP1 no CPT	IL1B secr inh	HT1080 IDH1KD tx	TDP1 cell CPT	HT1080-NT tox
COc1ccc2cc(CCC(C)=O)ccc2c1	i	i	i	i	i
COc1cc(OC)c(C(=O)Nc2ccncc2)cc1OC	i	-60	i	i	i
O=C(c1cc(COc2ccc(F)cc2Cl)on1)N1CC2C[C@@H]3CC1C[C@H](C2)C3	?	i	i	1.3µM	i
Cc1cc(C(=O)NNC(=O)C(C)NS(=O)(=O)c2ccccc2F)c(C)o1 (stereo unspecified)	i	i	i	i	i[9.24 µM]
COc1cccc(N2CCN(C(=O)C3CCCN(c4ncnc5c4nc4n5CCCCC4)C3)CC2)c1 (stereo unspecified)	?	i	i	16µM	i
CC1(C)C2CCC1(C)C(SC(=N)N)C2 (stereo unspecified)	?	-82	i	21µM	i
CCc1ccc2[nH]c(=O)c(CN(Cc3ccc4c(c3)OCO4)Cc3nnnn3C3CCCC3)cc2c1	?	-66.0	?	18.4µM	?
O=C(O)CCN1C(=O)/C(=C\c2cccc(Oc3ccccc3)c2)SC1=S	i	i	i	i	i
CCC(Oc1ccccc1)C(=O)Nc1ccc(OCc2cc(=O)n3ccc(C)cc3n2)cc1 (stereo unspecified)	18µM	nt	nt	?	nt
O=C(Cc1csc(Nc2nc(=S)[nH]c3ccccc23)n1)N1CCN(c2cccc(C(F)(F)F)c2)CC1	16.4µM	i	i	?	i
O=[N+]([O-])c1ccc(NNS(=O)(=O)c2cc(Cl)ccc2Cl)nc1	?	i	i	21µM	i
O=C(c1cccn1-c1nnc(N2CCCC2)s1)N1CCN(c2ccc(F)cc2)CC1	18.4µM	nt	nt	16.4µM	nt
COc1ccccc1-c1nnc(NC(=O)c2ccc(S(=O)(=O)N(C)CC3CCCO3)cc2)o1 (stereo unspecified)	?	i	?	?	i
O=C(C(=O)N1CCN(c2ccncc2)CC1)c1cccc(Br)c1	14.6µM	i	i	14.6µM	i
CCC(C(=O)NC1CCCCC1)n1c(SCc2ccc(F)cc2)nc2ccncc21 (stereo unspecified)	?	i	i	?	i
O=C(C[n+]1cccc2ccccc21)c1ccc([N+](=O)[O-])cc1	?	i	?	20.6µM	i
CCc1cccc(C)c1NC(=O)CCCSc1nc2ccccc2s1	16.4µM	i	i	18.4µM	i

High-throughput results (PubChem)
